The list is not random: actives were taken first. Their share in the collection is about 6%.
D1 PAM – Potentiators of Human D1 Dopamine Receptor: qHTS; HEK293 TREx D1 cells, calcium flux, dopamine EC20 potentiation; hit rate 0.036% among 360,000; potentiation, % at 10 µM; D(1A) dopamine receptor (Homo sapiens), P21728; in the data active means potentiation above about 30%
D1 ag – Allosteric Agonists of the Human D1 Dopamine Receptor: qHTS; HEK293 T-REx D1 cells, calcium flux, agonist mode; hit rate 1% among 360,000; D(1A) dopamine receptor (Homo sapiens), P21728; AID 504660, 2011; activation, % at 2 µM; in the data active means activation above about 30%
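Tetracycline-induced HEK293 TREx D1 cells, force-coupled to calcium signalling, were dye-loaded with a no-wash calcium kit. Compound was pin-added after a 10 s baseline. Fluorescence was read kinetically at 1 cycle/s for 180 s, with calcium rises flagged as agonism.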
DRD3 antagonist – qHTS of D3 Dopamine Receptor Antagonist: qHTS; D(3) dopamine receptor (Homo sapiens), P35462; AID 652054, 2013; max response, negative = inhibition, %; hit rate 2.5% among 360,000; D3R cells, DiscoveRx beta-arrestin luminescence, antagonist mode; stronger effect = lower value; in the data active means max response below about -50%; inconclusive means no clear call, values can overlap the other calls
Target sequence (P35462 whole entry, looked up): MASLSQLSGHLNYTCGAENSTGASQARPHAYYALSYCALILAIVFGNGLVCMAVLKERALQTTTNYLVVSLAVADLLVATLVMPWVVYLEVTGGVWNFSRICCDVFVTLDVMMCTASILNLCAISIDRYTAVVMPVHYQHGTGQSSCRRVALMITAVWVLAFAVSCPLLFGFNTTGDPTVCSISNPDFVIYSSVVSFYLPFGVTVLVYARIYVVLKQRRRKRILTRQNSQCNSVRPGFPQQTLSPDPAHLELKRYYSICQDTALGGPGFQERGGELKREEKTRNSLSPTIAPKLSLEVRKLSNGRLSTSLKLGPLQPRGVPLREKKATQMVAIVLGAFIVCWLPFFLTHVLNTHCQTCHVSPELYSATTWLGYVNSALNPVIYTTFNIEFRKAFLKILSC
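Cells plated overnight at 1500 cells/well, then exposed to library compounds with dopamine controls for 90 minutes at 37 degrees C. DiscoveRx reagent added for 30–60 minutes at room temperature; luminescence read, quantitative HTS format.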
DRD3 agonist – qHTS of D3 Dopamine Receptor Agonist: qHTS. hit rate 0.58% among 410,000. max activation, %. D3R DiscoveRx beta-arrestin cells, luminescence, 90 min. D(3) dopamine receptor (Homo sapiens), P35462. AID 652048, 2013; in the data active means max activation above about 30%
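Cells at 1500/well, incubated overnight, then treated with pinned compounds (dopamine as control) for 90 min at 37 degrees C. DiscoveRx reagent added for 30 - 60 minutes at room temperature; luminescence read.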
D1 antagonist – Antagonist of Human D 1 Dopamine Receptor: qHTS. activity change, negative = inhibition, % at 10 µM. D(1A) dopamine receptor (Homo sapiens), P21728. hit rate 3.2% among 360,000. HEK293 TREx D1 cells, calcium flux, dopamine EC80; stronger effect = lower value; in the data active means activity change below about -30%
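After overnight tetracycline induction at 30 C, force-coupled D1 HEK293 cells took up a no-wash calcium dye at room temperature. Compounds were added and monitored 180 s, and the response to EC80 dopamine was then recorded.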
Each line names hits and unclear results; the compound was inactive in the other large screens; ! = repeats disagree.

O=C(Nc1ccccc1F)c1ccc(C(=O)c2ccccc2)cc1	DRD3 antagonist -72.9
Nc1nc(C(F)(F)F)c(Br)c(=O)n1N	D1 antagonist -30
CCN(CC)c1ccc2cc(-c3nc4ccccc4n3C)c(=O)oc2c1	D1 ag 278.2
Cc1ccc(NC(=O)CN(C)CC(=O)Nc2ccc(F)c(Cl)c2)cc1	D1 antagonist -55
O=C(Nc1ccc([N+](=O)[O-])cc1)Nc1cnccn1	D1 antagonist -32
Cc1cccc(NC(=O)C2CCCN(S(=O)(=O)c3ccc4c(c3)oc(=O)n4C)C2)c1C (configuration not stated)	none (no result: DRD3 antagonist)
CC1=NN(c2ccccc2)C(c2ccco2)C1 (configuration not stated)	none (no result: D1 PAM, D1 ag, D1 antagonist)
CSCCC(=O)N(C)CC1CCN(CCc2cccc(C(F)(F)F)c2)CC1	none
CCNC(=S)Nc1ccc(Cl)c(C(F)(F)F)c1	D1 antagonist -32
O=C(OCc1cn([C@H]2C[C@H](c3ccccc3)N(Cc3cccs3)C[C@@H]2O)nn1)c1ccccc1	none (no result: D1 PAM, D1 ag, D1 antagonist)
O=C(NCc1ccccc1C(F)(F)F)c1cccc2c1C(=O)c1ccc(N3CCCCC3)cc1S2(=O)=O	DRD3 agonist 33 (no result: D1 PAM, D1 ag, D1 antagonist)
O=C(Nc1ccc(Cl)cc1)c1cc2c(cc1O)[nH]c1ccccc12	D1 antagonist -38
COc1ccc(N2CCN(CCCNC(=O)c3cc4sccc4n3C)CC2)cc1	DRD3 antagonist -57.3
O=S(O)CO	none (no result: D1 PAM, D1 ag, DRD3 antagonist, D1 antagonist)
COc1ccc(-c2nc(C(=O)O)cs2)cc1OC	D1 antagonist -36.4
Cc1ccc(NC(=O)COc2ncnc3sccc23)cc1S(=O)(=O)N(C)C	none
O=C(c1cc2ccccc2o1)N(Cc1nnc(-c2ccccc2Cl)o1)C1CC1	none
CCc1sc(Nc2ccc(Cl)cc2)nc1-c1cc2cccc(OC)c2oc1=O	none (no result: DRD3 antagonist)
Cc1ccc(NC(=O)Cn2nc(C)c([N+](=O)[O-])c2C)cc1Cl	DRD3 antagonist -55
CC(=O)c1ccc(OCCCC(=O)N2CCN(S(=O)(=O)c3ccc(C)cc3C)CC2)cc1	D1 antagonist -31
COc1ccccc1N1CCN(CCCNc2c(C)c(=O)n(C)c(=O)n2C)CC1	DRD3 antagonist -57 (no result: D1 PAM, D1 ag, D1 antagonist)
COc1ccc(CNC(=O)C2CCN(S(=O)(=O)c3ccc4c(ccn4C)c3)CC2)cc1	D1 antagonist -35 (no result: DRD3 antagonist)
COc1ccc(-c2[nH]ncc2/C=N\NS(=O)(=O)c2ccccc2)cc1OC	none
CN(C)c1ccc(/C=N/NC(=S)NCc2ccccc2)cc1	D1 antagonist -83
COc1ccc(N2CC(c3nc(-c4ccccc4C)no3)CC2=O)cc1Cl (configuration not stated)	none (no result: DRD3 antagonist)
CC(=O)c1c(C)[nH]c(C(=O)NCCN2CCC(C)CC2)c1C	DRD3 antagonist -51
COC(=O)c1sc(NC(=O)OCc2ccccc2)nc1CCNC(=O)OC(C)(C)C	none (no result: D1 PAM, D1 ag, D1 antagonist)
O=C(NC(NNc1ccc([N+](=O)[O-])cc1)(C(F)(F)F)C(F)(F)F)c1ccc(F)cc1	none
COc1cc2c(c(OC)c1OC)-c1c(cc(OC)c(OC)c1OC)C[C@H](C)[C@H](C)C2	none
CCCN(CCC)CCNC(=O)C1CCN(c2nc3ccc(CC)cc3s2)CC1	D1 ag 90, D1 antagonist -30 (no result: DRD3 antagonist)
Cc1ccc(SCCOCCN2CCOCC2)cc1	none
O=[N+]([O-])c1ccc(/C=C/C2=NN(c3ccccc3)C(c3ccco3)C2)cc1 (configuration not stated)	D1 ag 212.8, D1 antagonist -67.6
O=C(Nc1ccc(C(=O)Oc2ccccc2)c(O)c1)c1ccccc1	none
O=C(NCC1COc2ccccc2O1)c1ccc(Cl)c(S(=O)(=O)N2CCOCC2)c1 (configuration not stated)	none
CC(=O)NNC(=O)c1cc2sccc2s1	none
Cc1ccc(NC(=O)Cn2nnc(-c3nc(-c4ccncc4)no3)c2N)c(C)c1	none (no result: DRD3 antagonist)
COc1cc(/C=C2/SC(=S)N(CCC(=O)N3CCN(C)CC3)C2=O)cc(OC)c1OC	DRD3 antagonist inconclusive (no result: D1 PAM, D1 ag, D1 antagonist)
CCC1CCCCN1CC(C)(C)NS(=O)(=O)c1ccccc1 (configuration not stated)	D1 antagonist -44
Cc1ccc2oc3c(c(=O)c2c1)C1(C(=O)N(C)c2ccccc21)N(CCCO)C3=O (configuration not stated)	none (no result: DRD3 antagonist)
CCN(CC)S(=O)(=O)c1cccc(C(=O)Nc2ccccc2C(=O)Nc2ccc(OC)cc2)c1	none (no result: DRD3 antagonist)
Cc1c(C(=O)Nc2cccc(C(F)(F)F)c2)oc2ccc(S(=O)(=O)N3CCOCC3)cc12	DRD3 agonist 63.6
CCc1nn2c(=O)cc(COC(=O)c3cccs3)nc2s1	none (no result: DRD3 antagonist)
N#CC(C#N)=C1C=C2C=C(N3CCCCCC3)CCC2CC1 (configuration not stated)	D1 ag 383, D1 antagonist -68
O=C(NCc1ccccc1)C(=O)Nc1c2c(nn1-c1ccccc1)CSC2	none (no result: DRD3 antagonist, D1 antagonist)
CCOc1ccc(CCNC(=O)c2ccc(-n3c(C)cc4c3CCC(C)C4)cc2)cc1OCC (configuration not stated)	none (no result: DRD3 antagonist)
CCCCCSc1nnc2c(n1)OC(C)N(C(C)=O)c1ccccc1-2 (configuration not stated)	DRD3 antagonist -68 (no result: D1 PAM)
CC(C)CNS(=O)(=O)c1ccc(OCC(=O)NCC2CCCO2)c(Cl)c1 (configuration not stated)	D1 antagonist -36
CN(CCCOc1ccccc1F)Cc1ccccc1	DRD3 antagonist -85
CCOc1cc(C2C(C(=O)Nc3ccccc3)=C(C)Nc3ncnn32)cc(Br)c1O (configuration not stated)	none (no result: DRD3 antagonist)
COc1ccc(-c2nc(=S)c3ccc4ccccc4c3[nH]2)cc1	D1 antagonist -68
COc1cccc(NC(=O)Cn2c(=O)n(Cc3ccco3)c(=O)c3cc(OC)c(OC)cc32)c1	none (no result: DRD3 antagonist)
COc1ccc(N(Cc2cccs2)C(=O)c2ccc(Br)o2)cc1	none (no result: DRD3 antagonist)
Cc1ccccc1CCN(C(=O)c1csnn1)C(C(=O)NC1CCCC1)c1ccncc1 (configuration not stated)	none
COc1ccc(OCCCC(=O)OC(C)C(=O)Nc2cccc(C(C)=O)c2)cc1 (configuration not stated)	none
